Laboratory results as given in the supplement of paper PMC6411743.
± gives the standard deviation of the averaged measurements. About 6,500 targets were measured; listed, in parts, are those with the largest changes and a random draw of the rest.

Compound: Nc1ncnc2c1ncn2[C@@H]1O[C@H](COP(=O)(O)OP(=O)(O)OP(=O)(O)O)[C@@H](O)[C@H]1O [adenosine triphosphate]
Experiment: NP40-soluble protein abundance relative to vehicle (solubility fold change) (ratio); higher = more soluble protein in presence of ATP
Method in brief: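 Jurkat crude lysate (Dounce-homogenised) was treated with eight concentrations from 0.1 to 10 mM for 10 min at room temperature, then 3 min at 37 °C. It was solubilised with 0.8% NP40 and benzonase (60 min, 4 °C) and ultracentrifuged, and the supernatant was TMT-labelled for LC-MS/MS. Intensities were vsn-normalised, and the value is the fold change against the NP40-processed vehicle per replicate, from three independent experiments.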

Chain of UniProt Q92556 (Q92556 whole entry): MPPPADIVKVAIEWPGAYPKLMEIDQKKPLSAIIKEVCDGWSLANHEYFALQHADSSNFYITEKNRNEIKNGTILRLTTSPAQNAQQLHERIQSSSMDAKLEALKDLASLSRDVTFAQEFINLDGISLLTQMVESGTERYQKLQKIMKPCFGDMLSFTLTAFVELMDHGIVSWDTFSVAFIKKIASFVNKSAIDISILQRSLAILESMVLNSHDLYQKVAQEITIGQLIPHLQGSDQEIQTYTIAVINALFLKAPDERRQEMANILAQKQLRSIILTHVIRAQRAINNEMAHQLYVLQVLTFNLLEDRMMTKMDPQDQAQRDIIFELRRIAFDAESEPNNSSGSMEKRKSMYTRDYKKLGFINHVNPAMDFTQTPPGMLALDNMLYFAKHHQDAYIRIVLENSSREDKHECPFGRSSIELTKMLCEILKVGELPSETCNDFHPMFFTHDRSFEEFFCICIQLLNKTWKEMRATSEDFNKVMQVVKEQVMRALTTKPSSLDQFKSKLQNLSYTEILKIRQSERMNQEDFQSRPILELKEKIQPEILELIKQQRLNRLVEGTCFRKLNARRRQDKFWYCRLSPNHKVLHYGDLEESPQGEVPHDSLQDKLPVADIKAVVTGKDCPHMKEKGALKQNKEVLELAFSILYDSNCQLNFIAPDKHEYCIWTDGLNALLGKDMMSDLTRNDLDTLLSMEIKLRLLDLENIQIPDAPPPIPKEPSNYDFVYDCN
Chain of UniProt Q96IX5 (Q96IX5 whole entry): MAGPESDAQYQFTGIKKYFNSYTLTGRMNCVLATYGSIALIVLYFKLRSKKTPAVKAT
Chain of UniProt Q9NQ29 (Q9NQ29 whole entry): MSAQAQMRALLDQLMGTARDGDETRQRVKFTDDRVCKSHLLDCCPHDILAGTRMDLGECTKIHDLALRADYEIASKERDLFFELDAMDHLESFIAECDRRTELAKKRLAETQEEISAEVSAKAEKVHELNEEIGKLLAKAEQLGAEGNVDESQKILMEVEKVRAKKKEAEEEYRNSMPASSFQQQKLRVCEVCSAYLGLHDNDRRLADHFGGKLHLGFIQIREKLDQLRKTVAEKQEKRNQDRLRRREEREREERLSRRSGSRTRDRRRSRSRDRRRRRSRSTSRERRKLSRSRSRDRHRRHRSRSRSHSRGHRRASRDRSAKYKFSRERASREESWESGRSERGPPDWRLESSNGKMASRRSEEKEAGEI
Chain of UniProt Q9P035 (Q9P035 whole entry, one chain of several): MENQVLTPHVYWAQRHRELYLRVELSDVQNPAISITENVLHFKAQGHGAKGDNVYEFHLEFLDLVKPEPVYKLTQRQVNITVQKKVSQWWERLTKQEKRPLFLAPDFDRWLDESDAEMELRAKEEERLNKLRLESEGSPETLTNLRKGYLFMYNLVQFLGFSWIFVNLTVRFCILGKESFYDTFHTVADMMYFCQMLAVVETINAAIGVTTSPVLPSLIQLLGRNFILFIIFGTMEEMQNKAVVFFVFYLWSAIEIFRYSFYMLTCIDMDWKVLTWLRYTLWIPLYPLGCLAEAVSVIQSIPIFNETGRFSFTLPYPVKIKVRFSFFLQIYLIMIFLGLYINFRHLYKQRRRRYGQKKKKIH
Chain of UniProt Q9BSL1 (Q9BSL1 whole entry): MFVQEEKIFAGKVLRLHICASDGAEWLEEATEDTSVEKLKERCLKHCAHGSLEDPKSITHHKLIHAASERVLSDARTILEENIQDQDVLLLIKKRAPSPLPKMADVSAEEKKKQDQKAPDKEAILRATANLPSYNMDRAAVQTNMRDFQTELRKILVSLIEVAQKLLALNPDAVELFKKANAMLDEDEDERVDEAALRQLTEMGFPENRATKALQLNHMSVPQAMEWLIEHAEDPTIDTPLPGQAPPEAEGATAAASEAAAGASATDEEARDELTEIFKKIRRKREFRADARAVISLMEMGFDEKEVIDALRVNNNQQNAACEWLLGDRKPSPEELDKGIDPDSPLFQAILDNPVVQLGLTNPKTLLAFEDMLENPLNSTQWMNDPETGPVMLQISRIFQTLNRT
Chain of UniProt Q9GZP9 (Q9GZP9 whole entry, one chain of several): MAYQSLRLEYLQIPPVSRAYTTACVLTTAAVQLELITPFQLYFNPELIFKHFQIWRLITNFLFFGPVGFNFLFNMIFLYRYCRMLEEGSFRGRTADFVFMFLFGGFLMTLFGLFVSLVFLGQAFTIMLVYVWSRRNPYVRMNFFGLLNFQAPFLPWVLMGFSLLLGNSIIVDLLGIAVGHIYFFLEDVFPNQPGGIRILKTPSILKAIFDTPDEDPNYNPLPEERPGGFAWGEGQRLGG
Chain of UniProt Q9NYP7 (Q9NYP7 whole entry): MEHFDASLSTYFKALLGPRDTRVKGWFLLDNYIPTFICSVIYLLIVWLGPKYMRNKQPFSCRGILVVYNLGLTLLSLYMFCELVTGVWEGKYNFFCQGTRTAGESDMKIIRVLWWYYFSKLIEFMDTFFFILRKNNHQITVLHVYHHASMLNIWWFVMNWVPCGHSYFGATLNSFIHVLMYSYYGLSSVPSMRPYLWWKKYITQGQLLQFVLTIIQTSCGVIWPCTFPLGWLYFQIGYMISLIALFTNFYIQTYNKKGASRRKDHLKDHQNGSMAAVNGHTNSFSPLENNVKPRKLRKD
Chain of UniProt Q9H9H4 (Q9H9H4 whole entry): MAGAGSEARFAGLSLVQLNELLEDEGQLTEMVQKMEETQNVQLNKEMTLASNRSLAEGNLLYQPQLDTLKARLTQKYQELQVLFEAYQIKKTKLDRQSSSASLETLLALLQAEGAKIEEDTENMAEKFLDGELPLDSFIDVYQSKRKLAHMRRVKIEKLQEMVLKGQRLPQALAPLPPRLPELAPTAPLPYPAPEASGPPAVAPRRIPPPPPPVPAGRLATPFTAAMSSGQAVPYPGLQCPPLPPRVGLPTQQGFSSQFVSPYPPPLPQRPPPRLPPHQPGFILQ
Chain of UniProt Q9BS26 (Q9BS26 whole entry): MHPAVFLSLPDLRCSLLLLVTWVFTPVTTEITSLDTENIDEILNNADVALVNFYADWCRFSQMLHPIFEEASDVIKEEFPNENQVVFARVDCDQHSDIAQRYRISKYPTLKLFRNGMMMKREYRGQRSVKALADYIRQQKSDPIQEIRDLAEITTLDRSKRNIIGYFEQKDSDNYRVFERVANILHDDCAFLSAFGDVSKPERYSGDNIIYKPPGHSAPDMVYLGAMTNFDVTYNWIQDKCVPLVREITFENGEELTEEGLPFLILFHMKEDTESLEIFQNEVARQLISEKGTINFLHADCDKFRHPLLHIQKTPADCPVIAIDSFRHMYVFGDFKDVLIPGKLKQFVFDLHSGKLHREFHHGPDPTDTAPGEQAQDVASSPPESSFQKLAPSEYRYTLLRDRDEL
Chain of UniProt Q9NW64 (Q9NW64 whole entry): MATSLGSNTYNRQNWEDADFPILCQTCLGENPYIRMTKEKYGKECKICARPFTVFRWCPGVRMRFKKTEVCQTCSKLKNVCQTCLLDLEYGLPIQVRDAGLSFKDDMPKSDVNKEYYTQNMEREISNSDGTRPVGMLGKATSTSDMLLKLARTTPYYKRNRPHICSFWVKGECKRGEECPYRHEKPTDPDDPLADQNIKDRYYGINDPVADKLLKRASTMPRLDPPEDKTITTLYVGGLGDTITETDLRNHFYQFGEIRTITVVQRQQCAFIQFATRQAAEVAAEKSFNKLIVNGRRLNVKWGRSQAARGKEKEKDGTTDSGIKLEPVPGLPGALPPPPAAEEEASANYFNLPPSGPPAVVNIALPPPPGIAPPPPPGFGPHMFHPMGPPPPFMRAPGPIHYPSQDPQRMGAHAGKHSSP
Chain of UniProt Q9HAJ7 (Q9HAJ7 whole entry): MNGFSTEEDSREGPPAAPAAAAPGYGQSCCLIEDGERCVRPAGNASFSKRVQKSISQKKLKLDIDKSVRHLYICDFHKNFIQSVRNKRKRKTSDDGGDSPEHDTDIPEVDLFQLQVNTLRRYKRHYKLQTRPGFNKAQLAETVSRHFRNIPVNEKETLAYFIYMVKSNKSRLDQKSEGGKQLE
Chain of UniProt Q96NT0 (Q96NT0 whole entry, one chain of several): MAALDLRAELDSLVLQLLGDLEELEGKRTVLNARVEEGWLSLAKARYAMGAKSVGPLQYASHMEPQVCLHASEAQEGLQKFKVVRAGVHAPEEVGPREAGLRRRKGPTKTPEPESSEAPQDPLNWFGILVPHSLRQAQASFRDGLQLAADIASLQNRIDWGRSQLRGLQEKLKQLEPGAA
Chain of UniProt Q9HAN9 (Q9HAN9 whole entry): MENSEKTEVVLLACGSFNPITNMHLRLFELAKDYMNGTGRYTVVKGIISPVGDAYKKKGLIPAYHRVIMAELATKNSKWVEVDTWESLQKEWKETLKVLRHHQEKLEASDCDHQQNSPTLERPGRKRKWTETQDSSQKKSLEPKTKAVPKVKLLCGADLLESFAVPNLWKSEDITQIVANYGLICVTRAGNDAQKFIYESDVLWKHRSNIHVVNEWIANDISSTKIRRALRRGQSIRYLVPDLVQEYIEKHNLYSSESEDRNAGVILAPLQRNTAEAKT
Chain of UniProt Q9H6W3 (Q9H6W3 whole entry): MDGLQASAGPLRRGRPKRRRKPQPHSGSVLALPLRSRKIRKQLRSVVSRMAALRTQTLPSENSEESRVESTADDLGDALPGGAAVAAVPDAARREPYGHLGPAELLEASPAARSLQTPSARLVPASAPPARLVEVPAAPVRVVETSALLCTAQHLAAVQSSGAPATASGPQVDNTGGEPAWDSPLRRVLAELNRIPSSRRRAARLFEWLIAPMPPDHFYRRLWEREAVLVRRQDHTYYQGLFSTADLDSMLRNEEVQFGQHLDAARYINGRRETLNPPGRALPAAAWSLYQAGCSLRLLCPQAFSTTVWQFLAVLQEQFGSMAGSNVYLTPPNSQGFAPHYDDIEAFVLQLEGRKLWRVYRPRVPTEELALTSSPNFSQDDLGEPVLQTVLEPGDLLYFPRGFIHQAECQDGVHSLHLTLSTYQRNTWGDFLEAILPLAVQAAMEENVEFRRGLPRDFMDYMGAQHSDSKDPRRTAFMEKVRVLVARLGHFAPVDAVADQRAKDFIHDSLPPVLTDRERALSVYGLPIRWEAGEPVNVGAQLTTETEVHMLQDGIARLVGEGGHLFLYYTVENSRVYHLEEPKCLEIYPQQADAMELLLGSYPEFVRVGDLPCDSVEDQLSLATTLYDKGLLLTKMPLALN

Target	NP40-soluble protein abundance (concentration: 1mM)	NP40-soluble protein abundance (concentration: 2mM)	NP40-soluble protein abundance (concentration: 4mM)	NP40-soluble protein abundance (concentration: 6mM)	NP40-soluble protein abundance (concentration: 8mM)	NP40-soluble protein abundance (concentration: 10mM)
CDK5RAP3 (UniProt Q96JB5)	0.997 ± 0.041	1.05 ± 0.066	1.08 ± 0.065	1.11 ± 0.068	1.12 ± 0.045	1.14 ± 0.099
UniProt Q8WYP5|Q8WYP5-2|Q8WYP5-3	1.13 ± 0.037	1.16 ± 0.048	1.28 ± 0.079	1.38 ± 0.096	1.42 ± 0.12	1.53 ± 0.13
DPCD (UniProt Q9BVM2)	0.965 ± 0.024	1.02 ± 0.045	0.969 ± 0.01	0.933 ± 0.048	0.929 ± 0.069	1.01 ± 0.087
TBRG4 (UniProt Q969Z0)	0.981 ± 0.047	0.957 ± 0.015	0.928 ± 0.026	0.962 ± 0.069	0.955 ± 0.022	0.948 ± 0.015
UniProt Q9NVR5	0.965 ± 0.028	0.98 ± 0.039	1 ± 0.047	1.04 ± 0.065	1.01 ± 0.12	0.967 ± 0.044
UniProt Q9NZC7|Q9NZC7-2	1.028 ± 0.01	1.04 ± 0.073	1.04 ± 0.1	1.08 ± 0.13	1.06 ± 0.073	1.2 ± 0.29
RDH14 (UniProt Q9HBH5)	0.997 ± 0.049	1.01 ± 0.0098	1.03 ± 0.043	0.998 ± 0.056	1.05 ± 0.037	1.01 ± 0.035
MRPS31 (UniProt Q92665)	0.994 ± 0.058	0.93 ± 0.066	0.871 ± 0.062	0.923 ± 0.14	0.865 ± 0.088	0.857 ± 0.073
FAM117A (UniProt Q9C073)	1.04 ± 0.03	0.992 ± 0.02	0.999 ± 0.039	1.01 ± 0.025	0.972 ± 0.053	0.972 ± 0.024
UniProt Q969U7|Q969U7-2	1.02 ± 0.072	1.01 ± 0.012	0.965 ± 0.055	0.983 ± 0.029	0.978 ± 0.072	0.986 ± 0.081
BIRC6 (UniProt Q9NR09)	1.05 ± 0.029	1.01 ± 0.058	0.992 ± 0.031	0.99 ± 0.12	0.999 ± 0.083	0.994 ± 0.088
UniProt Q9NUQ7|D6RA67	1.09 ± 0.15	1.07 ± 0.13	1.05 ± 0.093	0.95 ± 0.18	1.08 ± 0.072	1.02 ± 0.091
NCOA5 (UniProt Q9HCD5)	1.09 ± 0.031	1.22 ± 0.056	1.49 ± 0.062	1.85 ± 0.12	2.23 ± 0.12	2.76 ± 0.14
UniProt Q9NY12|Q9NY12-2	1.11 ± 0.061	1.18 ± 0.084	1.29 ± 0.067	1.41 ± 0.16	1.72 ± 0.15	1.93 ± 0.32
UniProt Q9NW64	1.05 ± 0.068	1.04 ± 0.041	1.07 ± 0.034	1.09 ± 0.05	1.1 ± 0.049	1.11 ± 0.019
UniProt Q9BTT6	0.931 ± 0.073	0.916 ± 0.081	0.945 ± 0.049	0.967 ± 0.092	0.961 ± 0.092	0.922 ± 0.045
UniProt Q9BXI6|Q9BXI6-2	0.935 ± 0.035	0.917 ± 0.032	0.927 ± 0.031	0.941 ± 0.038	0.895 ± 0.025	0.925 ± 0.045
UniProt Q9NYP7|Q9NYP7-2	1.07 ± 0.19	1.05 ± 0.12	1.05 ± 0.14	0.94 ± 0.15	1.09 ± 0.17	1.01 ± 0.056
UniProt Q92833|Q92833-2	1.33 ± 0.27	1.32 ± 0.34	1.48 ± 0.51	1.49 ± 0.48	1.59 ± 0.63	1.76 ± 0.69
LUC7L (UniProt Q9NQ29)	2.7 ± 0.14	2.9 ± 0.11	2.86 ± 0.17	3.28 ± 0.17	2.93 ± 0.17	3.11 ± 0.15

Target	NP40-soluble protein abundance (concentration: 1mM)	NP40-soluble protein abundance (concentration: 2mM)	NP40-soluble protein abundance (concentration: 4mM)	NP40-soluble protein abundance (concentration: 6mM)	NP40-soluble protein abundance (concentration: 8mM)	NP40-soluble protein abundance (concentration: 10mM)
ZNF48 (UniProt Q96MX3)	1.11 ± 0.069	1.13 ± 0.034	1.21 ± 0.077	1.31 ± 0.15	1.34 ± 0.12	1.4 ± 0.12
UniProt Q9BTE6|Q9BTE6-3	0.947 ± 0.046	0.965 ± 0.018	0.932 ± 0.015	0.964 ± 0.067	0.928 ± 0.036	0.958 ± 0.025
PGAM5 (UniProt Q96HS1)	1.1 ± 0.037	1.14 ± 0.083	1.3 ± 0.06	1.48 ± 0.16	1.64 ± 0.089	1.72 ± 0.11
FUT8 (UniProt Q9BYC5)	1 ± 0.035	0.987 ± 0.052	1.02 ± 0.025	0.9889 ± 0.0069	1.04 ± 0.045	1.01 ± 0.039
UniProt Q96NT0|B8ZZ99	0.832 ± 0.11	0.87 ± 0.12	0.886 ± 0.061	0.84 ± 0.16	0.863 ± 0.11	0.849 ± 0.16
MECR (UniProt Q9BV79)	0.969 ± 0.013	0.959 ± 0.056	0.964 ± 0.037	0.957 ± 0.054	0.94 ± 0.013	0.92 ± 0.012
TDP1 (UniProt Q9NUW8)	1.02 ± 0.032	1.02 ± 0.046	0.983 ± 0.063	1 ± 0.069	0.985 ± 0.049	1.01 ± 0.062
UniProt Q92804|Q92804-2	1.05 ± 0.14	1.07 ± 0.15	1.24 ± 0.2	1.5 ± 0.29	1.59 ± 0.21	2.05 ± 0.3
UniProt Q9P035|H3BS72	1.1 ± 0.16	1.1 ± 0.11	1.1 ± 0.11	1.01 ± 0.091	1.1 ± 0.033	1.15 ± 0.083
UniProt Q96P11-2	1.05 ± 0.039	1.05 ± 0.03	1.11 ± 0.058	1.09 ± 0.068	1.13 ± 0.083	1.18 ± 0.072
PNKP (UniProt Q96T60)	1.04 ± 0.02	1.0346 ± 0.00031	1.03 ± 0.022	1.05 ± 0.023	1.11 ± 0.036	1.157 ± 0.011
VPS37B (UniProt Q9H9H4)	0.992 ± 0.11	0.958 ± 0.12	0.967 ± 0.057	0.983 ± 0.12	0.946 ± 0.073	0.887 ± 0.13
UniProt Q9BWW4|Q9BWW4-2|Q9BWW4-3	1.05 ± 0.11	0.958 ± 0.12	0.933 ± 0.12	0.999 ± 0.12	0.956 ± 0.056	0.906 ± 0.1
PAFAH2 (UniProt Q99487)	1 ± 0.098	1.01 ± 0.074	0.978 ± 0.053	1 ± 0.27	0.992 ± 0.05	1.02 ± 0.064
UniProt Q8WX93|Q8WX93-3|Q8WX93-4|Q8WX93-5|Q8WX93-8	0.978 ± 0.024	0.966 ± 0.046	1.01 ± 0.026	0.97 ± 0.042	0.971 ± 0.044	0.986 ± 0.036
UniProt Q96GM8|Q96GM8-2	1.06 ± 0.095	1.22 ± 0.14	1.35 ± 0.12	1.38 ± 0.12	1.53 ± 0.13	1.82 ± 0.32
SACS (UniProt Q9NZJ4)	1.09 ± 0.08	1.04 ± 0.072	1.08 ± 0.056	0.991 ± 0.075	1.102 ± 0.01	1.05 ± 0.042
UniProt Q9UBF8-2	0.962 ± 0.044	0.961 ± 0.065	0.9581 ± 0.0056	0.938 ± 0.011	0.9049 ± 0.007	0.928 ± 0.026
RABEP2 (UniProt Q9H5N1)	0.967 ± 0.062	0.941 ± 0.036	0.929 ± 0.035	0.956 ± 0.046	0.905 ± 0.011	0.901 ± 0.039
ZNF512B (UniProt Q96KM6)	1.01 ± 0.04	1.05 ± 0.02	1.07 ± 0.024	1.12 ± 0.044	1.08 ± 0.03	1.08 ± 0.043

Target	NP40-soluble protein abundance (concentration: 1mM)	NP40-soluble protein abundance (concentration: 2mM)	NP40-soluble protein abundance (concentration: 4mM)	NP40-soluble protein abundance (concentration: 6mM)	NP40-soluble protein abundance (concentration: 8mM)	NP40-soluble protein abundance (concentration: 10mM)
UniProt Q9GZP9|I3L1T3	0.935 ± 0.091	0.903 ± 0.083	0.946 ± 0.13	0.887 ± 0.12	0.944 ± 0.068	0.916 ± 0.11
PAAF1 (UniProt Q9BRP4)	1.02 ± 0.037	1.04 ± 0.02	1.01 ± 0.072	0.982 ± 0.02	0.977 ± 0.011	1.01 ± 0.023
UniProt Q96IX5	0.875 ± 0.049	0.935 ± 0.11	0.936 ± 0.16	0.976 ± 0.15	0.909 ± 0.16	0.99 ± 0.14
UniProt Q9H974|Q9H974-4	1.03 ± 0.044	1 ± 0.035	1 ± 0.029	0.996 ± 0.044	1.02 ± 0.016	0.991 ± 0.025
UniProt Q9H6W3	1.2 ± 0.019	1.25 ± 0.029	1.31 ± 0.063	1.46 ± 0.1	1.54 ± 0.11	1.73 ± 0.093
UniProt Q9UEY8|Q9UEY8-2	1.01 ± 0.019	1.02 ± 0.018	1.01 ± 0.014	1.02 ± 0.035	0.99 ± 0.023	1.004 ± 0.0086
UniProt Q96LT9|Q96LT9-2	1.31 ± 0.027	1.46 ± 0.034	1.75 ± 0.15	1.95 ± 0.12	1.78 ± 0.02	2.06 ± 0.096
ELMO1 (UniProt Q92556)	1.05 ± 0.05	1.04 ± 0.043	1.02 ± 0.036	1 ± 0.067	1.04 ± 0.038	1.05 ± 0.05
ITPKC (UniProt Q96DU7)	0.986 ± 0.048	0.971 ± 0.041	1.0284 ± 0.00016	0.857 ± 0.11	0.886 ± 0.026	0.883 ± 0.019
UniProt Q9BS26	0.982 ± 0.043	0.956 ± 0.035	0.943 ± 0.057	0.945 ± 0.067	0.952 ± 0.06	0.941 ± 0.054
DHX33 (UniProt Q9H6R0)	1.04 ± 0.059	1.1 ± 0.012	1.349 ± 0.0092	1.29 ± 0.089	1.44 ± 0.18	1.51 ± 0.2
DNAJC9 (UniProt Q8WXX5)	1.04 ± 0.024	1.13 ± 0.012	1.34 ± 0.04	1.55 ± 0.057	1.73 ± 0.12	1.76 ± 0.1
UniProt Q96II8|Q96II8-2|Q96II8-4	1.17 ± 0.11	1.21 ± 0.057	1.2 ± 0.035	1.22 ± 0.078	1.17 ± 0.068	1.21 ± 0.034
UBAC1 (UniProt Q9BSL1)	0.988 ± 0.025	1 ± 0.025	1.03 ± 0.033	1.04 ± 0.061	0.965 ± 0.034	0.98 ± 0.038
UniProt Q9UBS0	1.1 ± 0.063	1.11 ± 0.082	1.12 ± 0.088	1.05 ± 0.053	1.15 ± 0.14	1.09 ± 0.11
SENP8 (UniProt Q96LD8)	0.97 ± 0.057	0.942 ± 0.032	0.943 ± 0.014	0.922 ± 0.035	0.911 ± 0.024	0.932 ± 0.023
SAP30L (UniProt Q9HAJ7)	1.0942 ± 0.00039	1.12 ± 0.069	1.13 ± 0.092	1.185 ± 0.0041	1.11 ± 0.13	1.07 ± 0.082
UniProt Q96KB5|Q96KB5-2	1 ± 0.038	0.98 ± 0.051	0.964 ± 0.031	0.949 ± 0.083	0.958 ± 0.042	0.965 ± 0.039
UniProt Q9BSW2-2	0.967 ± 0.041	1.01 ± 0.034	1.02 ± 0.02	1.01 ± 0.018	0.972 ± 0.0098	0.988 ± 0.04
NMNAT1 (UniProt Q9HAN9)	1.33 ± 0.36	3.44 ± 2.5	3.91 ± 2.9	4.35 ± 3.5	3.99 ± 2.9	3.99 ± 3
